# The source made the active and inactive calls. How the calls were made is not given here.
# Assay: V-ATPase regulators in yeast, S. cerevisiae, pHLuorin, powder sets 2-3, dose response (AID 651730)
row,Compound,outcome
1,NS(=O)(=O)c1cccc(C(=O)N2CCN(c3nc4ccc(F)cc4s3)CC2)c1,inactive
2,Cc1ccnc(C(=O)Nc2ccccc2N2CCOCC2)c1,inactive
3,CS(=O)(=O)c1ccc(C(=O)Nc2ccccc2N2CCOCC2)o1,inactive
4,O=C(c1cc(CO)ccn1)N1CCN(c2nc3ccc(F)cc3s2)CC1,inactive
5,CN(C)Cc1ccc(C(=O)N2CCN(c3nc4ccc(F)cc4s3)CC2)o1,inactive
6,CN(C)C(=O)c1cccc(C(=O)N2CCN(c3nc4ccc(F)cc4s3)CC2)c1,inactive
7,O=C(Nc1ccccc1N1CCOCC1)c1cncc(Cl)n1,inactive
8,NS(=O)(=O)c1cccc(C(=O)Nc2ccccc2N2CCOCC2)c1,inactive
9,N#Cc1ccnc(C(=O)Nc2ccccc2N2CCOCC2)c1,inactive
10,CN(C)Cc1ccc(C(=O)Nc2ccccc2N2CCOCC2)o1,inactive
11,COCc1cccc(C(=O)Nc2ccccc2N2CCOCC2)c1,inactive
12,NC(=O)c1cccc(C(=O)N2CCN(c3nc4ccc(F)cc4s3)CC2)c1,inactive
13,N#Cc1cccc(C(=O)Nc2ccccc2N2CCOCC2)c1,inactive
14,NC(=O)c1ccc(C(=O)N2CCN(c3nc4ccc(F)cc4s3)CC2)o1,inactive
15,O=C(c1cc(C(F)(F)F)ccn1)N1CCN(c2nc3ccc(F)cc3s2)CC1,inactive
16,O=C(Nc1ccccc1N1CCOCC1)c1ccc(C(F)(F)F)o1,inactive
17,COCc1ccc(C(=O)Nc2ccccc2N2CCOCC2)o1,inactive
18,O=C(c1ccc(Br)o1)N1CCN(c2nc3ccc(F)cc3s2)CC1,inactive
19,O=C(Nc1ccccc1N1CCOCC1)c1cccc(C(F)(F)F)c1,inactive
